# According to publication PMC12136788:
# Numbering of substitutions follows the chain as printed. In all, about 5,800 sequences were measured (“enrichment r”: median about 0.54, highest 2% from about 16 on). This excerpt belongs to a sample that is enriched for the highest values.
# B1: ENSG00000070961:be:win_601|CDS|ENSG00000070961|bound_else_gene|NA|bound_elsewhere_windowed (ssRNA)
# RNA: GGGAGUUCUACAGUCCGACGAUCCAGGUCAUUCAGAUACCUGUAGCUGACAUUACUGUUGGAGAUAUUGCUCAAGUGAAAUAUGGUGAUCUUCUUCCAGCUGACGGCAUACUUAUUCAAGGCAACGAUCUUAAAAUUGAUGAACAACAGAGGAUUGAGCAUCA
# B2: chr11:10770493:10770605:+|CDS|ENSG00000198730|unk|FALSE|unique (ssRNA)
# RNA: GGGAGUUCUACAGUCCGACGAUCACAUGUGGCACCCAGUGAUACAGUUCUUAUGUUUAAUGUGGCCUUGGUCCUGCAAAGAUUAGCUACCUCUGUCCUGAAAGAUGAAAAAAGUAAUCUGAAGGAAGUACUUAAUGCUGUGAACAACAGAGGAUUGAGCAUCA
# B3: chr1:51919672:51919773:-|3pUTR|ENSG00000169213|unk|FALSE|unique (ssRNA)
# RNA: GGGAGUUCUACAGUCCGACGAUCUAUUCUUUGCCUGCCCCUGGGGUUCUCUGCAGAUGGUCCCAGUAAUAGAUACUCAGCACUAGACUAACAUAACAGGUCACUACACGGGUGCAGAAUCACUUUACAAAAGAAGACUCUGUUCAACAGAGGAUUGAGCAUCA
# B4: ENSG00000107863:be:win_5751|CDS|ENSG00000107863|bound_else_gene|NA|bound_elsewhere_windowed (ssRNA)
# RNA: GGGAGUUCUACAGUCCGACGAUCACCUGACCAAAUAAACGGAGAAAGCUUCCAGAACGUGAGCAAAAAUGCUAGUUCUGCAGCGAAUGCCCAACCUCAUAAACUGUCUGAAACCCCAGGCAGUAAAGCAGAGUUUCAUCCCUGCAACAGAGGAUUGAGCAUCA
# B5: chr1:113685846:113685948:+|3pUTR|ENSG00000081026|unk|FALSE|unique (ssRNA)
# RNA: GGGAGUUCUACAGUCCGACGAUCUAUAUACACUUGAGGUUCUGAUUAGAGAAAGAUCUGUAAAUUGCUCAUUAUUUUUUAUAUAGAUAUUUAAAAAAAACAGUUUAUGGCCUGCAUUUCUUUUACUGUCACAUUGGUUUAAUGCAACAGAGGAUUGAGCAUCA
# B6: chr21:14485227:14485911:-|three_prime_utr|ENSG00000155307|control|control|control (ssRNA)
# RNA: GGGAGUUCUACAGUCCGACGAUCCCCAACUAUAUAUCUACAGAUGCAUUCCAUUUUAACUCUUCUUGAGCUAAAACGUCAAAUAGGAGAGGAAGAUAAGAUAAAUAUUUGUAAAUAAAACCUAAAGUUUAAAUGUUUUAAUCUCAACAGAGGAUUGAGCAUCA
# B7: chr2:158176520:158176661:-|CDS|ENSG00000153237|control|control|control (ssRNA)
# RNA: GGGAGUUCUACAGUCCGACGAUCGCUGUUGUUGCUCAAUUUGAUCCUGUUAGAAUGAUGUCAGAUACAAUGGCAUCAAAAGCUAGAAUGGGCAUUGAAAUUGAAGAAGAAUUUAUUCUUCAAAAGCCACUCUUCACAUUGAAUCAACAGAGGAUUGAGCAUCA
# B8: chr2:151248206:151248307:-|3pUTR|ENSG00000184898|msi1|FALSE|unique (ssRNA)
# RNA: GGGAGUUCUACAGUCCGACGAUCUUUUUUUAAAGCAAAGAUUAAAUUCCCAUGUAAAACCUUCCUCCCUAUACAAAAAAGAAUAGCAGCAUUUUUAUCUUCAAUGACAAAGAAUUGAGUCCAAGAAAAUACUGUAUAAACCUUCAACAGAGGAUUGAGCAUCA
# B9: chr14:55048714:55048815:+|3pUTR|ENSG00000180008|msi1|FALSE|bound_elsewhere (ssRNA)
# RNA: GGGAGUUCUACAGUCCGACGAUCUUUCUAAUUUUGAACAGAUGACUCAGUCCUAAAUCUUUGCCUUUAUUUCCUAUAAAAUGUAGGUGAUACUUGUAACUCGACUUCCUGGAGUUAAUUCUUCAGCAAGAGGUGACCCUGGGACAACAGAGGAUUGAGCAUCA
# B10: chr9:72354534:72354635:-|3pUTR|ENSG00000107372|msi1|total|mutant (ssRNA)
# RNA: GGGAGUUCUACAGUCCGACGAUCGUCCCCGUUUUUACUUUUAUUCUUAAAGCAUUCAGUUUUGCUUUCAAUUUUAUGUACCUCCGUUCUGAGUCCGACCUGCAGAUGUGUACAGACCGUUCAUAUUUAUGUAUUGCACAUAAUCAACAGAGGAUUGAGCAUCA
# B11: chr9:72354534:72354635:-|3pUTR|ENSG00000107372|msi1|FALSE|unique (ssRNA)
# RNA: B10 RNA with C28U, C29A, C83U, C84A, C94U, C95A, C116U, C117A
# B12: chr10:95311796:95311897:-|3pUTR|ENSG00000095637|unk|FALSE|unique (ssRNA)
# RNA: GGGAGUUCUACAGUCCGACGAUCCAGACAUAGAUUUUUCUGUUCAUUUAUUUUUCUUCAUUGCAGUGGAUUGAUUUGAUAAAUAGAUGUGUUGAAUUACUACAUUUGCUGUACAUAUUAUUUAAUAAACUUUAUUCAGAAUUGCAACAGAGGAUUGAGCAUCA
# B13: ENSG00000070961:be:win_5651|3pUTR|ENSG00000070961|bound_else_gene|NA|bound_elsewhere_windowed (ssRNA)
# RNA: GGGAGUUCUACAGUCCGACGAUCGUUUCUAGUCUUGGUUUUGCCAUUAAUGUGCUGCAUGAUCUUGGGAAAAUCAUUUACCCUAAAUAAGGGUGGUGGACUAUCUUGAAGAACCCUUUCAACUCUAAAAAUUGACCCUAUCAACAACAGAGGAUUGAGCAUCA
# B14: chr17:18209558:18209659:+|3pUTR|ENSG00000091542|msi1|FALSE|unique (ssRNA)
# RNA: GGGAGUUCUACAGUCCGACGAUCGGUAGCUUCUAUCCACUCAGAUCCUGGAAGGCAGCAAGGUUUUGUGGAUCUAGAUUCAUUAGGAAUGUCUUCUUGUCAGCCAGGCCAGGACCCGGGCUUGCCAAGAGCAGAGGCCCUCCCCAACAGAGGAUUGAGCAUCA
# Biological target: MSI1 full-length (mouse, UniProt Q61474 1-362)
# Sequence (Q61474 whole entry): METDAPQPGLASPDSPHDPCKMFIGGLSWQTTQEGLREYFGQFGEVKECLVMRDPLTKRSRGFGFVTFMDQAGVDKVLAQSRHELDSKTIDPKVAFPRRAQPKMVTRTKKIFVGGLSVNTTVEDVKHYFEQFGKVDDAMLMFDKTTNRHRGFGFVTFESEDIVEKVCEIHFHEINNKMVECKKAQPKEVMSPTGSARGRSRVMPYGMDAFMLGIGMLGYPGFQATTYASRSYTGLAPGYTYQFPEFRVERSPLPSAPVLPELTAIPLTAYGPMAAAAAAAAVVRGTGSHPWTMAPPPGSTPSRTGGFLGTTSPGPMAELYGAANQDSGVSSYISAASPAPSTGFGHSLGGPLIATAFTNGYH
# Assay: nsRBNS (natural sequence RNA bind-n-seq); RBNS binding buffer (assumed for nsRBNS): 25 mM Tris pH 7.5, 150 mM KCl, 3 mM MgCl2, 0.01% Triton X-100, 500 ug/ml BSA, 20 U/ml SUPERase-In, 4 C; UNK is unkempt and MSI1 is Musashi-1; names of the RNAs are library labels; protein concentration not given here; high values mean tight binding
row,Binder,binding signal
1,B1,0.234 enrichment R
2,B2,0.659 enrichment R
3,B3,0.896 enrichment R
4,B4,0.256 enrichment R
5,B5,13.4 enrichment R
6,B6,1.2 enrichment R
7,B7,0.406 enrichment R
8,B8,0.494 enrichment R
9,B9,0.258 enrichment R
10,B10,1.52 enrichment R
11,B11,42.6 enrichment R
12,B12,2.8 enrichment R
13,B13,0.357 enrichment R
14,B14,1.93 enrichment R
